This is a sample that favours compounds with a hit; in the whole collection about 8.3% have one here.
MCF10A rerep = DNA re-replication induction in MCF 10a cells. AID 624296. MCF 10A DNA re-replication, Hoechst nuclear intensity, 48 h. Potency, µM (highest dose often 46.1 µM), actives largely listed as activators. 350,000 compounds, 2.9% hits; further: nearly all actives have a fitted effect of over 50% in size
SW480 rerep = DNA re-replication induction in SW480 cells; SW480 DNA re-replication, Hoechst DNA content imaging, 48 h; Potency, µM (highest dose often 46.1 µM), most hits filed as activators; 340,000 compounds, 1.8% hits; AID 624297; further: nearly all actives have a fitted effect of over 55% in size
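Image-based read-out: total Hoechst fluorescence of nuclei (405 nm excitation, 500-530 nm emission), with hits raising the fraction of high-intensity nuclei. SW480 colon cells incubated 48 hr with compounds at 37 C.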
Gal4-VP16 FLuc = counter-screen for ROR gamma inhibitors: Gal4-VP16 reporter | AID 2546 | Drosophila S2 Gal4-VP16 UAS-luciferase, luminescence, 20 h | Potency, µM (doses to about 53.6 µM), hits mostly inhibitors | 310,000 compounds, 3.5% hits;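 further: Gal4-VP16 expression switched on by copper sulfate through the metallothionein promoter; nearly all actives have a fitted effect of over 50% in size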
Chronic BCR inh = blocks chronic active B-cell receptor signaling; 340,000 compounds, 0.05% hits; ABC-DLBCL IkBa-CBG/CBR reporter, luminescence ratio, 4 h; Potency, µM (doses to about 46.1 µM), most hits filed as inhibitors; AID 493014; active means well fitted inhibition curve with a large enough effect in the signal ratio, with a control signal flat, not every such curve was filed as active; inconclusive means small, poorly fitted or top-dose-only effect, or effect the other way, or a change in a side signal; the % refers to the signal ratio
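Compounds up to 46 uM were incubated four hours with TMD8 cells whose green CBG68 luciferase is fused to IkappaBalpha; red CBR luminescence normalised the signal, and concentration-effect curves were fitted to fusion, red and ratio data.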
RORgamma inh = inhibitors of mouse ROR gamma transcriptional activity; Drosophila S2 Gal4-RORgamma UAS-luciferase reporter, 20 h; Potency, µM (series often up to 53.6 µM), actives largely listed as inhibitors; 310,000 compounds, 5.4% hits; AID 2551; further: nearly all actives have a fitted effect of over 60% in size
Target sequence (P51450 whole entry, looked up, the tested form may be a part): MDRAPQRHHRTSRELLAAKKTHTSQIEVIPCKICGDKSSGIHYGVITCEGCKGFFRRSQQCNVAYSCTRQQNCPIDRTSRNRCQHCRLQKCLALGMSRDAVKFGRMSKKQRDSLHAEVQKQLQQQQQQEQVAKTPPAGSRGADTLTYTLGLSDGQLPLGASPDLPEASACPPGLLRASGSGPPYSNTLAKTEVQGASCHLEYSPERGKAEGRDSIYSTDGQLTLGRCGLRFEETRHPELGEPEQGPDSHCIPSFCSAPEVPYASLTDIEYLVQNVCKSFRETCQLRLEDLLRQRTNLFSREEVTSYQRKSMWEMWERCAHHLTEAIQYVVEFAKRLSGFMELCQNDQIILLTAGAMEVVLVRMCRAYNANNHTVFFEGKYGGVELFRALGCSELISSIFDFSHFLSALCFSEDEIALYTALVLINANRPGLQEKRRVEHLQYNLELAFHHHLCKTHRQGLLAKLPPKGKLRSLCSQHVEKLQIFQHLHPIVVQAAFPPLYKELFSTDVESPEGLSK
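Luminescence from a UAS-regulated Photinus luciferase reporter in stably transfected Drosophila Schneider cells is measured; decreased signal marks ROR gamma inhibition. Fusion expression is induced by 700 uM copper sulfate for 20 hr.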
Giardia killer = kills Giardia lamblia | Giardia lamblia trophozoite viability | activity change, % at 7.66 µM, hits read low | AID 540267 | 340,000 compounds, 0.15% hits; in the data active means activity change below about -80%; inconclusive means between about -30% and that limit;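 further: parasites exposed to compound for two days anaerobically before the ATP read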
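Giardia trophozoites, 100 cells per well, were exposed to compounds for 48 hrs at 37 deg C under anaerobic conditions; viability was then read as ATP content by bioluminescence after 15-30 min at room temperature.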
A number is an active result; i = inactive; ? = inconclusive; nt = no result shown; [ ] = remark or other dose. Unless noted, the call rests on the fitted dose curve; in most records, active means well fitted curve in the direction sought with a large enough effect; inconclusive means small, poorly fitted or top-dose-only effect, or another doubt; inactive means no such curve, though single readings can be large; an effect the other way counts as inactive or inconclusive.

SMILES	MCF10A rerep	SW480 rerep	Gal4-VP16 FLuc	Chronic BCR inh	RORgamma inh	Giardia killer
COC(=O)c1ccc(NC(=O)CSC2=NCCN2)cc1	14.6µM	?	i	?	i	i
COc1ccc(C(=O)NC(=S)Nc2ccccc2N2CCCCC2)cc1[N+](=O)[O-]	?	i	1µM	?	?	i
COc1ccc(CCN2C(=S)NC3CC2(C)Oc2ccc([N+](=O)[O-])cc23)cc1OC (centres undefined)	i	16µM	?	?	16µM	i
CCOC(=O)c1sc(-c2cccc(C(F)(F)F)c2)nc1O	?	?	i	?	i	i
C/C(=N/NC(=O)C(O)(c1ccccc1)c1ccccc1)c1ccc([N+](=O)[O-])o1	i	i	?	i	?	-90
CN1CCN(c2nc(-c3ccccc3)c3cc(Cl)ccc3n2)CC1	3.98µM	7.94µM	i	?	i	i
S=c1[nH]nc(-c2ccco2)n1/N=C/c1ccc(Cl)cc1Cl	?	?	18µM	i	5.6µM	i
O=C(NC(C(=O)N/N=C/c1ccccc1)c1n[nH]c(=O)c2ccccc12)c1ccccc1 (centres undefined)	i	i	i	i	i	i
COC(=O)CSc1ncnc2c1sc1nc3c(cc12)COC(C)(C)C3	i	i	i	i	i	i
C=CCS(=O)(=O)N1CCCC(Cc2ccccc2C)(C(=O)OCC)C1 (centres undefined)	i	i	i	i	i	i
Fc1ccc(/C=C\c2nccc3c2[nH]c2ccccc23)cc1	6.51µM	18.4µM	?	?	1.78µM	i
CN(CC(=O)Nc1ccccc1Cl)C(=O)COC(=O)Cc1c(F)cccc1Cl	i	i	?	i	10µM	i
COc1cc2ccccc2cc1C(=O)Nc1sc2c(c1C(N)=O)CCN(C(C)C)C2	nt	nt	18µM	?	13µM	nt
Cc1ccc(C(=O)N(CC(C)C)c2c(N)n(Cc3ccccc3)c(=O)[nH]c2=O)o1	i	i	nt	i	nt	i
CC(C)CC(=O)Nc1nnc(SCC(=O)NCc2ccc3c(c2)OCO3)s1	i	i	i	i	i	i
CC(C)(O)C#Cc1ccc(C(=O)N2CCN(c3ccccc3)CC2)cc1	?	3.26µM	i	i	i	i
COc1ccccc1N(C)S(=O)(=O)c1ccc(C(=O)N2CCCC(C(F)(F)F)C2)cc1 (centres undefined)	i	4.61µM	nt	i	nt	i
COc1ccc(-c2nnc(SCC(=O)NC(=O)NCc3ccco3)o2)cc1	i	i	?	i	7.9µM	i
Cc1cccc(/C=N/NC(=O)c2cc(Br)ccc2OCc2ccccc2)n1	?	?	i	?	?	i
CC(=O)NCCC(=O)Nc1nc(-c2cccs2)c(-c2cccs2)s1	i	i	i	i	i	i
CC(C)(C)C1=CC(=O)C(N2CCOCC2)=CC1=O	i	i	?	i	10µM	i
CCOC(=O)c1c(C)[nH]c(C(=O)NCc2ccco2)c1C	nt	nt	i	i	i	nt
CCCCn1c(NCc2ccccn2)nc2ccccc21	i	i	13µM	i	7.1µM	i
Cc1onc(-c2c(F)cccc2Cl)c1C(=O)NC1C(=O)N2C1SC(C)(C)C2C(=O)O (centres undefined)	i	i	i	nt	i[10 µM]	nt
CCCNC(=O)CSc1n[nH]c(=O)n1CCc1ccccc1	i	i	i	i	i	i
SMILES	MCF10A rerep	SW480 rerep	Gal4-VP16 FLuc	Chronic BCR inh	RORgamma inh	Giardia killer
Cc1ccccc1-c1n[nH]c(=S)n1Cc1ccccc1	i	i	i	i	i	i
COc1ccc(S(=O)(=O)N2CCCCC2)cc1NC(=S)Nc1cccc(Cl)c1C	i	i	?	i	11µM	i
Cc1nn2c(N3CCOCC3)cc(C(C)(C)C)nc2c1-c1ccccc1	i	?	i	i	i	i
CC(=Nc1ccccc1)C1=C(O)C(Cc2ccccc2)NC1=O (centres undefined)	?	0.164µM	nt	nt	nt	i
CC(C)(C)C1(O)CC(C(F)(F)F)=NN1C(=O)CCc1ccccc1 (centres undefined)	i	i	i	i	i	i
Cc1ccc(NC(=O)Nc2nnc(-c3ccncc3)s2)cc1C	16.4µM	i	i	i	i	i
CC12C=C(/C=C/c3ccc(Br)cc3)C(C)(C1)C(c1ccc(Br)cc1)CC2=O (centres undefined)	nt	nt	i[10 µM]	nt	i[10 µM]	nt
CNc1nc(C)nc(-n2nc(C)cc2C)n1	i	i	?	i	6.3µM	i
CCOc1ccc(S(=O)(=O)N2CCCC(C(=O)Nc3cccc(C)c3)C2)cc1 (centres undefined)	i	i	i	i	i	i
CC(C)(C)C1CCc2c(C(=O)NNC(=O)/C=C/C(=O)O)csc2C1 (centres undefined)	?	i	14.1µM	i	?	i
CCOC(=O)c1cccc(C(=O)Oc2ccccc2)n1	21µM	i	i	i	i	i
O=C1c2cccc3c(N4CCCCC4)ccc(c23)C(=O)N1c1ccccc1O	5.8µM	18µM	?	i	i	i
COC(=O)c1cc(NC(=O)c2ccc(OC)cc2)c(=O)oc1C	i	i	i	i	i	i
Cc1cccc(NC(=O)c2ccc(-c3ccccc3[N+](=O)[O-])o2)c1	i	i	i	?	i	i
O=C(COC(=O)CNC(=O)c1ccccc1)NCCCc1ccccc1	i	i	nt	i	nt	i
O=C(Nc1ccccc1)c1ncoc1-c1ccc(Cl)cc1	i	i	i	i	i	i
COc1ccc(-c2cc(C(F)(F)F)n3ncc(C(=O)NCc4ccco4)c3n2)cc1	?	i	i	i	i	i
O=C(NCCC1=CCCCC1)c1ccc(F)cc1	i	i	11µM	?	?	i
COc1ccc(NC(=O)c2c(Cl)n(C)c3ccccc23)cc1	16.4µM	?	i	i	i	i
CCCCCCCCCCN1CCOCCOCCN(CCCCCCCCCC)CCOCCOCC1	nt	nt	i	nt	i	nt
Cc1cc(C(=O)COC(=O)c2ccc(Cl)c(S(N)(=O)=O)c2)c(C)n1C1CC1	i	i	nt	i	nt	i
[O-][N+]1=c2ccc(Nc3ccccc3)cc2=NC12CCCCC2	7.31µM	7.31µM	12.6µM	?	10µM	i
CC(=O)c1cccc(NC(=S)NC(=O)c2ccc(C)cc2)c1	i	i	12.6µM	i	10µM	i
O=C(O)c1cc(S(=O)(=O)N2CCCCC2)ccc1N1CCCC1	i	i	nt	i	nt	i

Compound activity (PubChem)
